Measurements reported in ChEMBL document CHEMBL3988442, “University of Dundee, Small-Polar-MMV Screening Library” (2021).

How the values were obtained:
[1] = target: T1, Aspartate--tRNA(Asp/Asn) ligase (Mycobacterium tuberculosis (strain ATCC 25618 / H37Rv)) (UniProt P9WFW3); assay: Assay for Asp RNA synthetase-1 from Mycobacterium tuberculosis; format: functional; parameters: scale not given: direction of the effect not stated beside the values; conditions: 30 µM; further: in the data most compounds retested in dose-response had high values
T1 sequence (whole entry): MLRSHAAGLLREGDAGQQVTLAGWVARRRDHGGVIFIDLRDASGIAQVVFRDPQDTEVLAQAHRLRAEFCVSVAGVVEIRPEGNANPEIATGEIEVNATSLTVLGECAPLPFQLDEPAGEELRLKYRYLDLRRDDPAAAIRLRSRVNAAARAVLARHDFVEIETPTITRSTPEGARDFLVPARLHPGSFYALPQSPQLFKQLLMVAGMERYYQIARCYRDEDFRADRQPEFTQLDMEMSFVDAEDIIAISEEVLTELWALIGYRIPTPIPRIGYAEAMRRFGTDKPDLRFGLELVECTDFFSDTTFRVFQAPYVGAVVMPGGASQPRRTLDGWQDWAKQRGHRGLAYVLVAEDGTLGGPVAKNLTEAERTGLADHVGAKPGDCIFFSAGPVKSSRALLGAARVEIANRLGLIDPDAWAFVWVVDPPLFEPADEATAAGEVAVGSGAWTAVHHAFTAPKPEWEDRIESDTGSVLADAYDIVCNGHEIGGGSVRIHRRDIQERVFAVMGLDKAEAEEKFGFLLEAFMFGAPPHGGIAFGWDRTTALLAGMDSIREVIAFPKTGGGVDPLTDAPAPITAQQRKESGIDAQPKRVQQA

[2] = target: Shiga toxin 2 (Escherichia coli O157:H7) (UniProt P09385+P09386); assay: E. coli 0.157:H7 Shiga Toxin SOP - stx2 screening assay; format: functional; parameters: scale not given: direction of the effect not stated beside the values; conditions: 30 µM

Row | SMILES | Percent Effect [1] [%] | Percent Effect [2] [%]
1 | COc1ccc(C2CC(=O)Nc3c2nc2n3CCCC2)cc1OC (configuration not stated) | 0.342 | 0.28
2 | CNS(=O)(=O)c1cccc(C(C)NCc2cccc(OC)c2)c1 (configuration not stated) | 0.915 | -24.3
3 | O=C(CSc1ccc(F)c(F)c1)NS(=O)(=O)c1ccc2c(c1)OCCO2 | 3.35 | 10.6
4 | Cc1ccc(S(=O)(=O)Nc2ccc(=O)n(C)c2)cc1 | 26.8 | -7.78
5 | Cc1cccc(-c2nc(CN3CCc4c(ncn4C)C3)no2)c1 | 1.91 | 4.04
6 | Cc1ccc(S(=O)(=O)NC2CNC(=O)C2)cc1C (configuration not stated) | -1.98 | 9.86
7 | COCC(=O)N1CC[C@@H](N2CCOCC2)[C@@H]1Cc1ccccc1 | 9.38 | -28.8
8 | Cc1ncnc2c1CCN(Cc1ccc3c(c1)OCO3)CC2 | -0.729 | -19.3
9 | Cc1nnc(CN2CCN(CCOc3ccccc3C#N)CC2)n1C | 3.6 | 3.89
10 | Cc1nnc(NCC2(c3ccc(Cl)cc3Cl)CCOCC2)c(C#N)c1C | 1.93 | -16.4
11 | CC(C)c1nccn1-c1cccc(C2CCCN2S(=O)(=O)N(C)C)n1 (configuration not stated) | 8.78 | 0.999
12 | CNc1nc(CNC(=O)Nc2cccc(F)c2)cs1 | -1.08 | -9.25
13 | CS(=O)(=O)c1ccc(CNC(=O)N2CCC(C(N)=O)C2)cc1 (configuration not stated) | -1.49 | -11.7
14 | CS(=O)(=O)NCCCN1CCCC1Cc1ccccc1 (configuration not stated) | -3.08 | -0.572
15 | CC(c1nc(C2CC2)no1)N1CCN(Cc2ccsc2)CC1 (configuration not stated) | -4.63 | -11.4
16 | CCc1nnc2n1CCN(C(=O)Cc1csc(-c3ccco3)n1)C2 | -2.26 | -3.06
17 | Cc1ccccc1CCNC(=O)C1CC(=O)N(CC(F)(F)F)C1 (configuration not stated) | 4.08 | 9.05
18 | CC(C)CC1SCC(=O)Nc2c1cnn2C(C)C (configuration not stated) | 3.17 | -18.7
19 | CCCS(=O)(=O)N1CCN(c2ccnc(N3CCCC3)n2)CC1 | 2.06 | -50.6
20 | O=C([C@H]1C[C@H]2OCC[C@H]2N(C(=O)C2CCOCC2)C1)N1CCCCO1 | 0.757 | -26.6
21 | O=C(NCC1CCCO1)c1c(-n2cnnn2)sc2c1CCC2 (configuration not stated) | 1.11 | 2.95
22 | COc1ccc(C2CCCN2C(=O)NCCNc2ncccn2)cc1 (configuration not stated) | 10.2 | -17.2
23 | COc1ccc(CN2CCC3(CC2)CCN(CC2CC2)C3=O)cc1 | -4.6 | -2.04
24 | CCN1CC2(CC1=O)CN(Cc1cccs1)CCN(C(=O)C(C)C)C2 (configuration not stated) | -0.746 | 0.818
25 | Cc1noc(NC(=O)c2ccc(C)c(F)c2)n1 | -11.1 | -3.27
26 | O=C1[C@H]2CC[C@H](CN(Cc3ccccc3OC(F)F)C2)N1CC1CC1 | 4.85 | 7.93
